# Laboratory results: PubChem BioAssay AID720540 (National Center for Advancing Translational Sciences (NCATS), 2013)
# In all, about 1,300 compounds went through this assay and about 460 (35%) were called active. Another 39% or so got no clear call; they are omitted. Calls come from the whole dose curve; as a rule, active = well fitted inhibition curve with a large enough effect; inconclusive = small, poorly fitted or top-dose-only effect; inactive = flat fitted curve, though single readings scatter. Some of the results follow.
# Molecular target: Protein phosphatase EYA2 (Homo sapiens) (UniProt O00167)
# Assay: qHTS for Inhibitors of the Phosphatase Activity of Eya2: Confirmatory Assay for Cherry-picked Compounds; note: nearly all actives have a fitted effect of over 65% in size
# Conditions: purified EYA2 phosphatase activity, qHTS confirmation; series mostly up to 46.1 µM
# Source text: The Eya protein family is an essential co-activator of the Six1 transcription factor. Six1 is a developmental gene that is abnormally re-expressed in a large percentage of breast cancers. This over-expression plays a causal role in the initiation and metastatic development of breast cancers. The Eya family of protein is also found to contain a unique HAD phosphatase domain with protein tyrosine phosphatase activity which can potentially play a role in Six1-mediated breast tumorigenesis. Recently, Eya2 is found to dephosphorylate the histone variant H2AX and direct cells towards DNA repair instead of apoptosis in the event of DNA damage.
# A 1536 well format, fluorescence based qHTS assay was developed and used to target the phosphatase activity of Eya2 (AID 488837). Inhibitors found against Eya2 could serve as potential therapeutic tools to inhibit Six1-mediated breast tumorigenesis and to increase the efficiency of radiation and certain chemo therapy. This assay assessed the activity of the primary screen cherry-picked compounds against Eya2. Inhibition is the desired outcome for this assay.
# NIH Chemical Genomics Center [NCGC]
# NIH Molecular Libraries Probe Centers Network [MLPCN]
# Assay Submitter (PI): Rui Zhao, University of Colorado Denver
# Eya2 enzyme and 3-O-methyl-fluorescein phosphate (OMFP) substrate working solutions were reconstituted in the buffer reagent consist of 50 mM HEPES pH 7.5, 50 mM NaCl, […], 0.05% BSA and 1 mM DTT. One and a half microliter of 0.2 uM Eya2 working solution was dispensed in a 1536 well Greiner plate (black, medium bind). Twenty-three nanoliter of test compounds and control compound EGTA was transferred to the assay plate using the Kalypsys robotic system equipped with a 1536 pin head. The plate was incubated at room temperature for 10 minutes. One and a half microliter of the 50 uM the OMFP substrate was then dispensed to the assay plate and incubated at room temperature for additional 10 min. The fluorescence signal was read using the PerkinElmer ViewLux plate reader using a 485 nm excitation and 525 nm emission filters. The data was normalized to the positive control for maximum inhibition and DMSO treated wells as negative control.
# Potency is the fitted concentration of half-maximal effect.
# Chain of Protein phosphatase EYA2 (Homo sapiens) (O00167 whole entry, looked up): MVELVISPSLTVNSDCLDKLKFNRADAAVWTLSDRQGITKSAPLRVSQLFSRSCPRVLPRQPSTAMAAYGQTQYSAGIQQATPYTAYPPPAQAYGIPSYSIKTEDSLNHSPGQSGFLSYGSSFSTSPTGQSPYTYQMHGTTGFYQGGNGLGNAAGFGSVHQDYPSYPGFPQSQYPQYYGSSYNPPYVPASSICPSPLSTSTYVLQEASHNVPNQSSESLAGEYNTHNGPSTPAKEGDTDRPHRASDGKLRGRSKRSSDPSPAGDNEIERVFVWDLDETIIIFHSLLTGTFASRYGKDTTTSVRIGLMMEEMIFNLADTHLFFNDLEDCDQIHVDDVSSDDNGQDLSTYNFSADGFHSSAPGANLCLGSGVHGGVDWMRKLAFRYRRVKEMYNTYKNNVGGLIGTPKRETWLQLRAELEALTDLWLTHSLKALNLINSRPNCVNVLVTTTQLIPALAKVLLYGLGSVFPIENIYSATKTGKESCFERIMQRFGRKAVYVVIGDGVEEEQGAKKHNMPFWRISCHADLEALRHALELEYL
row,SMILES,Potency
1,N#CC1=C(N)n2c(s/c(=C\c3cccs3)c2=O)=C(C#N)C1c1cccs1 (configuration not stated),19 µM (active)
2,Cc1ccc(C(=O)N/C(=C\c2ccco2)C(=O)NCCCn2ccnc2)cc1,4.26 µM (active)
3,CCN(CC)S(=O)(=O)c1cc(OC)ccc1N=Nc1ccc(O)c2ncccc12,1.35 µM (active)
4,COc1ccccc1NC(=O)C1=C(C)NC2=C(C(=O)CC(c3ccc(OC)c(OC)c3)C2)C1c1coc2ccccc2c1=O (configuration not stated),21.3 µM (active)
5,Cc1c(NC(=O)/C(C#N)=C/c2ccc(-c3cc(Cl)ccc3Cl)o2)c(=O)n(-c2ccccc2)n1C,7.57 µM (active)
6,CCC(C)Nc1nc(-c2ccccn2)nc2ccccc12 (configuration not stated),8.49 µM (active)
7,Nn1c(SCC(=O)Nc2ccc3c(c2)OCCO3)nnc1-c1ccccn1,21.3 µM (active)
8,O=C(CSc1ccc(-c2ccccn2)nn1)N1CCCCC1,7.57 µM (active)
9,O=C(Nc1ccc(F)cc1)c1nc[nH]c1C(=O)O,15.1 µM (active)
10,COc1cccc(NC(=O)c2ccc3c(c2)CCN3S(C)(=O)=O)c1,inactive
11,O=S(=O)(c1ccccc1)[C@@]1(c2ccccc2)C[C@@H]2ON=C(c3cccc(-c4ccccc4)c3)[C@@H]2C1,inactive
12,Cc1ccccc1NC(=O)CSc1ccc(-c2ccccn2)nn1,4.26 µM (active)
13,CCOC(=O)c1ccc(NC(=O)c2nc[nH]c2C(=O)N[C@@H](Cc2ccccc2)C(=O)OC(C)(C)C)cc1,inactive
14,O=C(Nc1ncc(Cc2ccccc2Cl)s1)c1ccc(-c2cccc([N+](=O)[O-])c2)o1,inactive
15,O=C(O)c1cccc(Nc2nc(-c3ccccc3)nc3ccccc23)c1,9.53 µM (active)
16,O=S(=O)(Nc1cccc(-c2cn3cccnc3n2)c1)c1ccccc1,4.78 µM (active)
17,CN(C)c1ccc(-c2ccnc3c2CC(C)(C(=O)NCCC(F)(F)F)O3)cc1 (configuration not stated),inactive
18,CC(C)[C@H](NC(=O)c1ccccc1)C(=O)NC1CCCCCCC1,inactive
19,Cc1c(CCO)c(=O)n(-c2ccccc2)n1S(=O)(=O)c1c(Cl)cc(Cl)cc1Cl,3.01 µM (active)
20,CCC(C)C(CO)NC(=O)/C=C/[C@H]1O[C@@H](n2cnc3c(NC(=O)c4ccccc4)ncnc32)[C@H](O)[C@@H]1O (some centres not stated),inactive
21,Cc1cnc2c(C)cccc2c1/C=C/c1ccc(N(C)C)cc1,6.01 µM (active)

row,SMILES,Potency
1,Cn1c(=O)n(CCO)c(=O)c2c1nc(Br)n2Cc1ccccc1,inactive
2,COc1ccccc1/C=C/C(=O)Oc1cccc2cccnc12,9.53 µM (active)
3,CN(C)c1ccc(/C=C2\C=Cc3ccccc32)cc1N,15.1 µM (active)
4,Oc1c(Br)cc(Br)cc1CNc1cccc2cccnc12,7.57 µM (active)
5,CCOc1ccc2c(c1)-c1c(ssc1=S)C(C)(C)N2C(=O)CSC1=NCCS1,16.9 µM (active)
6,COc1cccc(N2CCN(c3ccc4nnc(CCC(=O)Nc5cccc(C(C)=O)c5)n4n3)CC2)c1,inactive
7,CC(C)(C)C(=O)[C@H]1[C@H](c2ccccc2)[C@@]2(N=C(c3ccccc3)OC2=O)C2c3ccccc3C=NN21 (some centres not stated),inactive
8,Cc1ccc(NC(=O)COc2ccc(S(=O)(=O)N3CCOCC3)cc2)cc1,inactive
9,CC(=O)c1ccc(OC(=O)/C=C/c2ccccc2)cc1,4.26 µM (active)
10,Cc1ccc(O)c(C(=O)c2cnc3c(c2)c(-c2ccc(F)cc2)c(C#N)c(=O)n3C)c1,inactive
11,Cc1cc(NS(=O)(=O)c2ccc(NC(=O)c3cnc(Cl)c(Cl)c3)cc2)nc(C)n1,2.39 µM (active)
12,CN(C)c1ccc(N=c2sc3ccccc3n2C)cc1,7.57 µM (active)
13,CC(C)C(=O)NC(c1ccc(Cl)cc1Cl)c1ccc2cccnc2c1O (configuration not stated),5.36 µM (active)
14,CC(=O)Nc1ccc(S(=O)(=O)Nc2cccc3cccnc23)cc1,4.78 µM (active)
15,O=C(Nc1ccccc1Cl)N1CCN(c2ccc3nnc(-c4ccccc4)n3n2)CC1,6.75 µM (active)
16,O=C(O)c1ccc2nc(-c3ccco3)c(-c3ccco3)nc2c1,8.49 µM (active)
17,O=C(NN1C(=O)/C(=C/C=C/c2ccco2)SC1=S)c1ccncc1,6.01 µM (active)
18,O=C(O)/C=C/C(=O)Nc1ccc2c(c1)C(=O)c1ccccc1C2=O,16.9 µM (active)
19,S=c1[nH]nc(-c2ccccn2)n1/N=C/c1ccc(Br)s1,16.9 µM (active)
20,NC(=O)c1c(NC(=O)c2ccc(N3C(=O)CCC3=O)cc2)sc2c1CCCC2,1.51 µM (active)
21,CCOc1ccc(NC(=O)COc2ccc3c(c2)CCC3)cc1OC,inactive

row,SMILES,Potency
1,NC(=O)c1ccc(-c2nnc(Nc3ccc(S(N)(=O)=O)cc3)c3ccccc23)cc1,13.5 µM (active)
2,CCOC(=O)c1[nH]c2ccc(C(=O)OC)cc2c1C(=O)OCC,13.5 µM (active)
3,O=C(O)C1=C[C@@H](c2csc3ccccc23)C[C@@H](OCc2ccc(CO)cc2)O1,inactive
4,NC(=O)c1ccc(NC(=O)COC(=O)/C=C/c2ccc(Br)o2)cc1,inactive
5,O=C1C=C(Nc2ccccc2)C(=O)c2ccccc21,6.01 µM (active)
6,O=C(/C=C/c1ccco1)Oc1cccc2cccnc12,15.1 µM (active)
7,O=C(Oc1ccc2c(c1)OCC2=O)c1ccc(Cl)cc1,2.39 µM (active)
8,CCCOc1ccc(C2C3=C(Nc4nc(N)[nH]c(=O)c42)c2ccccc2C3=O)cc1 (configuration not stated),3.38 µM (active)
9,Cc1c(CC(=O)N[C@@H](C)C(=O)O)c(=O)oc2cc3occ(-c4ccccc4)c3cc12,8.49 µM (active)
10,CC(C(=O)c1ccc(Br)cc1)[n+]1cccc2ccccc21 (configuration not stated),inactive
11,CCOC(=O)CNC(=O)C1CCCN(c2ncccn2)C1 (configuration not stated),inactive
12,CS(=O)(=O)c1ccc(-c2nnc(NC(=O)C3=COCCO3)o2)cc1,inactive
13,C=C(CC[C@]12OC(C(=O)O)C(O)(C(=O)O)C(C(=O)O)(O1)C(OC(=O)/C=C/[C@@H](C)C[C@@H](C)CC)C2O)[C@@H](OC(C)=O)[C@H](C)Cc1ccccc1 (some centres not stated),19 µM (active)
14,CNC(=O)c1cc2c(cn1)[nH]c1ccccc12,inactive
15,O=C(O)c1cc(-c2ccc(/C=C3\NC(=O)N(c4ccc(Cl)cc4)C3=O)o2)ccc1Cl,8.49 µM (active)
16,O=C(Oc1ccc2c(c1)OCC2=O)c1ccccc1,4.78 µM (active)
17,O=C(Oc1ccc(C(=S)N2CCOCC2)cc1)c1cccc([N+](=O)[O-])c1,7.57 µM (active)
18,CCCc1cc(=O)[nH]c(SCC(=O)Nc2ccc(C)cc2)n1,inactive
19,O=C(Cn1c(S(=O)(=O)Cc2ccccc2)nc2ccccc21)N1CCCCC1,inactive
20,CN(C)c1ccc(/C=C2\CCc3cc(N)ccc32)cc1,8.49 µM (active)
